One assay has as its system PPARg homodimer (NR concentration 180 nM). The assay can be described thus: PBM binding z-score (relative to random genomic background probes); higher = stronger binding; sequences stand for … in GC…GCGATTGACAGCGTAGAATGAAGG
The essentials: (§1)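 Probes were double-stranded and carried 34-nt variable regions with direct-repeat seeds, single-nucleotide variants, half-site ablations and random human genomic background sequences, printed on custom Agilent 4×180K protein-binding microarrays. Arrays were incubated 1 h with ligand-free nuclear receptor dimers in PBS pH 7.4, 2% milk, 0.02% Triton X-100, 1 mM DTT, 0.2 mg/mL BSA and 0.4 mg/ml salmon testes DNA. Antibodies against each partner (one per run) detected binding, and scanned fluorescence was regression-normalized. Binding z-scores use the random background probes as reference.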
Take CGAACTAGGTGACCAGGACAGTGAAGAGGTTGGA: the PBM binding z-score was -0.217.
CGAACTAGGTCATAGGACAGTGAAAGGCGACGTA displayed a PBM binding z-score of 1.9.
Still for that read-out and setting: to CGAGCTAGGTCAAAGGACAGTGAAAGGCGACGTA belongs 1.2.
Sequence ATATGTAGGTGAGGGTCATTCAGAAAGTAGGGAA came in with a PBM binding z-score of 2.51.
Sequence ATAGGTAGGTTAGGGTCATTCAGAAAGTAGGGAA yielded a PBM binding z-score of 3.27.
In the case of AGATGTAGGTTAGGGTCATTCAGAAAGTAGGGAA, the PBM binding z-score is 3.93.
In turn, AAATGTAGGTTAGGGTCATTCAGAAAGTAGGGAA returned a PBM binding z-score of 3.74.
CGAACTAGGTCAAAGGAAAGTGAAAGGCGACGTA came in with a PBM binding z-score of 0.636.
As for CGAACTAGGTCACCAGGACATTGAAGAGGTTGGA, the PBM binding z-score stood at 1.53.
Still for that read-out and setting: to CGAACTAGGTCAAAGGACAGTCAAAGGCGACGTA belongs 1.64; to CGAAATAGGTCAAAGGACAGTGAAAGGCGACGTA, 2.41.
Consider ATATGAAGGTTAGGGTCATTCAGAAAGTAGGGAA, for which the PBM binding z-score came to 3.99.
Sequence ATATGTGGGTTAGGGTCATTCAGAAAGTAGGGAA yielded a PBM binding z-score of 4.09.
With CGAACTAGGTCAAAGGACAGTAAAAGGCGACGTA, the PBM binding z-score was 1.7.
For the sequence ATATGTAGGTTAGGGGCATTCAGAAAGTAGGGAA, the PBM binding z-score was found to be 2.07.
For the sequence CGAACTAGGTCACCAGGCCAGTGAAGAGGTTGGA, the PBM binding z-score came out at 2.25.
CGAACTAGGTCACCAAGACAGTGAAGAGGTTGGA gave a PBM binding z-score of 1.16.

The test system of the next assay is PXR:RXRa (NR concentration 270 nM, RXRa partner concentration 90 nM). Described as above. The method, boiled down:
as §1
The sequence CGAACTAGGTAACCAGGACAGTGAAGAGGTTGGA had a PBM binding z-score of -0.312.
The sequence CGAACTAGGTCAAAGGACAGTTAAAGGCGACGTA returned a PBM binding z-score of 1.32.
In turn, CGAACTAGGTCAAAGGACAGTGCAAGGCGACGTA showed a PBM binding z-score of 1.31.
In turn, CGAACTAGGTTACCAGGACAGTGAAGAGGTTGGA had a PBM binding z-score of -0.124.
CGAACTAGGTCACCAGGAGAGTGAAGAGGTTGGA came in with a PBM binding z-score of 1.22.
Sequence ATATGTAGGTTAGGGTCATCCAGAAAGTAGGGAA gave a PBM binding z-score of 4.46.
CGAACTAGGTCACCCGGACAGTGAAGAGGTTGGA had a PBM binding z-score of 1.55.
In the case of ATATGTAGGTTTGGGTCATTCAGAAAGTAGGGAA, the PBM binding z-score is 2.17.
As to CGAACTAGGTCAAAGGACAGGGAAAGGCGACGTA, the PBM binding z-score stood at 0.895.
Take CGAACTAGGTCACAGGACAGTGAAAGGCGACGTA: the PBM binding z-score is 1.38.
CGAAATAGGTCACCAGGACAGTGAAGAGGTTGGA: the PBM binding z-score amounted to 2.67.
On to CGAACTAGGTCGAAGGACAGTGAAAGGCGACGTA, for which the PBM binding z-score is -0.467.
Turning to CGAACTAGTTCAAAGGACAGTGAAAGGCGACGTA, the PBM binding z-score turned out to be 0.27.
The same measure, in the same setting: in the case of ATATGTAGGTTATGGTCATTCAGAAAGTAGGGAA it was 0.998.
With CGAACTAGGTTAAAGGACAGTGAAAGGCGACGTA, the PBM binding z-score is -0.281.
With CGAACTAGGTCAAAGGACAGAGAAAGGCGACGTA, the PBM binding z-score was determined as 1.26.
Regarding CGAACTAGGTCACCAGGACAGTGATGAGGTTGGA, the PBM binding z-score came out at 1.5.
Sequence ATATGTAGGTTAGGGTCATGCAGAAAGTAGGGAA returned a PBM binding z-score of 4.26.
In turn, CGAACTAGGTCAAAGGACAGTGACAGGCGACGTA registered a PBM binding z-score of 1.3.
Take CGTACTAGGTCAAAGGACAGTGAAAGGCGACGTA: the PBM binding z-score turned out to be 1.14.
For ATACGTAGGTTAGGGTCATTCAGAAAGTAGGGAA, the PBM binding z-score was determined as 4.27.
The sequence ATATGTAGGTTAGGGTCATTAAGAAAGTAGGGAA displayed a PBM binding z-score of 3.9.
CGAACTAGGTGACCAGGACAGTGAAGAGGTTGGA showed a PBM binding z-score of -0.13.
On to CGAACTAGGTCATAGGACAGTGAAAGGCGACGTA, for which the PBM binding z-score is 1.2.
In turn, CGAGCTAGGTCAAAGGACAGTGAAAGGCGACGTA showed a PBM binding z-score of 1.01.
Turning to ATATGTAGGTGAGGGTCATTCAGAAAGTAGGGAA, the PBM binding z-score is 3.02.
For the sequence ATAGGTAGGTTAGGGTCATTCAGAAAGTAGGGAA, the PBM binding z-score is 5.14.
In turn, AGATGTAGGTTAGGGTCATTCAGAAAGTAGGGAA registered a PBM binding z-score of 4.39.
AAATGTAGGTTAGGGTCATTCAGAAAGTAGGGAA yielded a PBM binding z-score of 4.47.
Still for that read-out and setting: to CGAACTAGGTCAAAGGAAAGTGAAAGGCGACGTA belongs 0.854.
CGAACTAGGTCACCAGGACATTGAAGAGGTTGGA registered a PBM binding z-score of 1.66.
Take CGAACTAGGTCAAAGGACAGTCAAAGGCGACGTA: the PBM binding z-score was found to be 1.39.
In the case of CGAAATAGGTCAAAGGACAGTGAAAGGCGACGTA, the PBM binding z-score was determined as 2.34.
As for ATATGAAGGTTAGGGTCATTCAGAAAGTAGGGAA, the PBM binding z-score came to 4.59.
With ATATGTGGGTTAGGGTCATTCAGAAAGTAGGGAA, the PBM binding z-score came out at 5.1.
Turning to CGAACTAGGTCAAAGGACAGTAAAAGGCGACGTA, the PBM binding z-score was 1.14.
The same measure, in the same setting: in the case of ATATGTAGGTTAGGGGCATTCAGAAAGTAGGGAA it was 1.43; in that of CGAACTAGGTCACCAGGCCAGTGAAGAGGTTGGA, 1.18; in that of CGAACTAGGTCACCAAGACAGTGAAGAGGTTGGA, 1.14.

The values are drawn from the supplement of paper PMC6555819.
